Experimental data taken from article PMC4336329 (PLoS ONE, 2015).
The whole screen tested about 310,000 compounds, of which about 14,000 (4.5%) showed an effect of 50% or more. The effect is printed as a negative number. The sample holds strong results, similar compounds and a random draw of the others, so the mix is not that of the screen.
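Note: peak tail current of the secondary pulse compared with the same well before compound.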

These compounds were tested against human ether-à-go-go-related gene (hERG) potassium channel (human, UniProt Q12809) (assay: primary screen, population patch clamp on CHO cells stably expressing hERG; higher = less effect of the substance).
Sequence of human ether-à-go-go-related gene (hERG) potassium channel (Q12809 whole entry, looked up): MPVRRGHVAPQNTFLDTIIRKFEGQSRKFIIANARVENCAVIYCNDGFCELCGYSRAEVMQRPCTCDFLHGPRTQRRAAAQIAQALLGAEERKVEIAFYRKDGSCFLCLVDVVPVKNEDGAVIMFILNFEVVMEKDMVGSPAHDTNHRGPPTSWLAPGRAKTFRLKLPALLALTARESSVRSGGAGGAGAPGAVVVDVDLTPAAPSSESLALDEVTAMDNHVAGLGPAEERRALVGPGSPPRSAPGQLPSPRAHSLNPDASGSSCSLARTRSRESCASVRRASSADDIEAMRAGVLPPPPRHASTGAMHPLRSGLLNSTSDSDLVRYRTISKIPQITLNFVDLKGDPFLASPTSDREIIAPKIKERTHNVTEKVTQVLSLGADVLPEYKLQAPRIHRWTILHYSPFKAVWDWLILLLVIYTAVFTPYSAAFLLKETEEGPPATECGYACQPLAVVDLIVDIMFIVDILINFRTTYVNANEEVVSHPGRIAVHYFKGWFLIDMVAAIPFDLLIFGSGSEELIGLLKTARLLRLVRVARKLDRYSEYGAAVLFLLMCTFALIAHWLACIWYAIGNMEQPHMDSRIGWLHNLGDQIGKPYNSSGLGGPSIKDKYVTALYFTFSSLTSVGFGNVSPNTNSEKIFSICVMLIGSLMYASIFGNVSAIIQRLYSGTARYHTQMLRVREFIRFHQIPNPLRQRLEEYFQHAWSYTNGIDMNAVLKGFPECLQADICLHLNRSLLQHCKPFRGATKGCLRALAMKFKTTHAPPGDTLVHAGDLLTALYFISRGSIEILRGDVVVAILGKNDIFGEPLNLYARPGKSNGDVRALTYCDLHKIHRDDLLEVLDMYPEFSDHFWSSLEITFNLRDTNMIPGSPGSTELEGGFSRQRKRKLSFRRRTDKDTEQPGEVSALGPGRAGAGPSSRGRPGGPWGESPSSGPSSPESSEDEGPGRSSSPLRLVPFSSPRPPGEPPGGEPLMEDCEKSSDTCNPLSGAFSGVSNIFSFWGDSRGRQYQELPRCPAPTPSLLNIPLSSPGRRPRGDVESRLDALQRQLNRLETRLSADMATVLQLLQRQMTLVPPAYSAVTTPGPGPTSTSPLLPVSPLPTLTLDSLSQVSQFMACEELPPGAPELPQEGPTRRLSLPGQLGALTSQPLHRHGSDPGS
In the case of `Cc1nnc(Nc2ccc(Cl)cc2)n(N)c1=O`, the “hERG current change (%, negative = inhibition) at 10uM” value was 8.16%. In the case of `COc1ccc(C(=O)NCc2ccc(N3CCN(C(=O)OC(C)(C)C)CC3)cc2)cc1`, the “hERG current change (%, negative = inhibition) at 10uM” value was -12.7%. With `Cc1cccc(NC(=O)CN2C(=O)S/C(=C\c3ccccn3)C2=O)c1` the “hERG current change (%, negative = inhibition) at 10uM” value was 30.2%. With `COc1ccc(Nc2nccc(OC)c2C#N)cc1` the “hERG current change (%, negative = inhibition) at 10uM” value was -38.8%. For `CC(NC(=O)COC(=O)c1ccc(CO)cc1)C1CC2CCC1C2` (stereo not drawn), the “hERG current change (%, negative = inhibition) at 10uM” value was 7.65%. For `Cc1ccc(C(=O)Nc2ccc3cn[nH]c3c2)cc1S(=O)(=O)N1CCOCC1`, the “hERG current change (%, negative = inhibition) at 10uM” value was -8.78%. With `O=C(Nc1ccc(N2CCOCC2)c(Cl)c1)c1cc2ccccc2o1` the “hERG current change (%, negative = inhibition) at 10uM” value was -36.1%. In the case of `Cc1cnc(C(=O)Nc2cc(S(=O)(=O)N3CCOCC3)ccc2N2CCN(C)CC2)cn1`, the “hERG current change (%, negative = inhibition) at 10uM” value was -18.6%. `CCn1cc(C(=O)OCC(=O)N(C)Cc2ccccc2)c(=O)c2ccc(C)nc21` was tested, and the “hERG current change (%, negative = inhibition) at 10uM” value was -11.1%. For `COc1ccccc1NC(=S)N(Cc1ccccc1)Cc1cccs1`, the “hERG current change (%, negative = inhibition) at 10uM” value was 14.9%. For `CC(NC(=O)Nc1nnc(C(F)(F)F)s1)(C(F)(F)F)C(F)(F)F`, the “hERG current change (%, negative = inhibition) at 10uM” value was -7.61%. In the case of `Cc1ccc(C(=O)N2CCN(c3ncc(C(F)(F)F)cc3Cl)CC2)s1`, the “hERG current change (%, negative = inhibition) at 10uM” value was -59.8%. For `CCCn1c2ccccc2c2nc3ccccc3nc21`, the “hERG current change (%, negative = inhibition) at 10uM” value was 13%. `CN1CCN(CCC(=O)N/N=C/c2cc([N+](=O)[O-])ccc2OC(F)F)CC1` was tested, and the “hERG current change (%, negative = inhibition) at 10uM” value was 1.78%. For `Cn1c(SCC(=O)c2ccccc2)nnc1-c1ccc(O)cc1`, the “hERG current change (%, negative = inhibition) at 10uM” value was -11.2%. `CCOP(=O)(OCC)C(O)c1ccc(OC)c(OC)c1` (stereo not drawn) was tested, and the “hERG current change (%, negative = inhibition) at 10uM” value was 15.6%. In the case of `COc1ccccc1N1CCN(C(=O)COc2ccc(Cl)cc2)CC1`, the “hERG current change (%, negative = inhibition) at 10uM” value was -68.5%. For `c1ccc(N2CCN(c3nc(-c4ccccn4)nc4ccccc34)CC2)cc1`, the “hERG current change (%, negative = inhibition) at 10uM” value was -73.9%. `COc1ccc(-n2ncc3c2CC(C)(C)CC3NC(=O)c2ccnn2C)cc1` (stereo not drawn) was tested, and the “hERG current change (%, negative = inhibition) at 10uM” value was -78%. In the case of `COc1ccccc1CNC(=O)C1=C(C)C(=O)OC12CCC(C)CC2` (stereo not drawn), the “hERG current change (%, negative = inhibition) at 10uM” value was -2.21%. `CSc1cccc(NC(=O)/C=C/c2ccco2)c1` was tested, and the “hERG current change (%, negative = inhibition) at 10uM” value was 1.51%. With `CCOC(=O)c1ccccc1NC(=O)COC(=O)CN1C(=O)C2CC=CCC2C1=O` (stereo not drawn) the “hERG current change (%, negative = inhibition) at 10uM” value was -2.8%. In the case of `COc1ccc(N2CCN(C(=O)CCCSc3nc4ccccc4[nH]3)CC2)cc1`, the “hERG current change (%, negative = inhibition) at 10uM” value was -62.3%. With `CCOc1ccc(S(=O)(=O)N2CCN(C(=O)c3cccnc3)CC2)cc1` the “hERG current change (%, negative = inhibition) at 10uM” value was -29.3%. `COc1cc2ccccc2cc1C(=O)Nc1cccnc1` was tested, and the “hERG current change (%, negative = inhibition) at 10uM” value was -9.84%. For `O=C(COc1ccccc1Cl)c1ccc2c(c1)CCCC2`, the “hERG current change (%, negative = inhibition) at 10uM” value was -0.256%. With `Cl.OC(COCc1ccc2c(c1)OCO2)CN1CCN(Cc2ccccc2)CC1` (stereo not drawn) the “hERG current change (%, negative = inhibition) at 10uM” value was -33.1%. `CN(CC(=O)Nc1ccc(N2CCOCC2)cc1)C(=O)CCNC(=O)c1ccc(Br)cc1` was tested, and the “hERG current change (%, negative = inhibition) at 10uM” value was 3.43%. `CCOC(=O)c1ccc(NC(=O)NC2CC3CCC(C2)N3Cc2nnnn2Cc2ccco2)cc1` (stereo not drawn) was tested, and the “hERG current change (%, negative = inhibition) at 10uM” value was -21.1%. `Cl.c1ccc(CCCN2CCN(CCOC(c3ccccc3)c3ccccc3)CC2)cc1` was tested, and the “hERG current change (%, negative = inhibition) at 10uM” value was -71.8%. In the case of `CN(Cc1ccc(F)cc1)C(=O)c1cc(COc2ccc(-n3cncn3)cc2)on1`, the “hERG current change (%, negative = inhibition) at 10uM” value was -78.3%. `O=C(O)CCC(=O)N1CCN(c2cccc(Cl)c2)CC1` was tested, and the “hERG current change (%, negative = inhibition) at 10uM” value was 12%. `COc1ccc(/C=C/c2cc[n+](C(=O)Cc3ccccc3)cc2)cc1.[Cl-]` was tested, and the “hERG current change (%, negative = inhibition) at 10uM” value was -51.2%. With `CCn1c(COc2ccccc2OC)nc2ccccc21` the “hERG current change (%, negative = inhibition) at 10uM” value was 2.28%. In the case of `CC(/C=C/C=C/c1ccccc1)=N/NC(=O)c1ccc2c(c1)OCCO2`, the “hERG current change (%, negative = inhibition) at 10uM” value was 7.79%. In the case of `COc1ccc(CN2CCC(C(=O)c3ccc(F)cc3)CC2)cc1`, the “hERG current change (%, negative = inhibition) at 10uM” value was -78.4%. In the case of `Cc1ccccc1CS(=O)(=O)Cc1ccc(C(=O)NCCCN2CC(C)CC(C)C2)o1` (stereo not drawn), the “hERG current change (%, negative = inhibition) at 10uM” value was -36.1%. For `COc1ccc(NC2CCCN(C(=O)C3(C)CCCCC3)C2)cc1OC` (stereo not drawn), the “hERG current change (%, negative = inhibition) at 10uM” value was 11.3%. In the case of `O=C(O)C(=O)O.OC(COCc1ccc(Cl)cc1)CN1CC=C(c2ccccc2)CC1` (stereo not drawn), the “hERG current change (%, negative = inhibition) at 10uM” value was -77.2%. For `CC(NC(=O)Nc1cccc(Cl)c1)C(c1cccs1)N1CCCC1` (stereo not drawn), the “hERG current change (%, negative = inhibition) at 10uM” value was -22.8%. With `COc1ccc(N2CC(O)(c3ccc(C)cc3)[N+]3=C2CCCC3)cc1.[Br-]` (stereo not drawn) the “hERG current change (%, negative = inhibition) at 10uM” value was -38.9%. With `Cc1nc2scc(C)n2c(=O)c1S(=O)(=O)Nc1ccc(F)cc1` the “hERG current change (%, negative = inhibition) at 10uM” value was -22.8%. In the case of `O=C(NC1CCN(Cc2ccccc2)CC1)C1CCCN(c2nnc(-n3cccc3)s2)C1` (stereo not drawn), the “hERG current change (%, negative = inhibition) at 10uM” value was -69.8%. `COc1ccc(C(=O)Nc2ccccc2C(=O)N2CCCCCC2)cc1OC` was tested, and the “hERG current change (%, negative = inhibition) at 10uM” value was -10.5%. `CCn1cc(C(=O)NC2CCCCCC2)c(=O)c2cc(S(=O)(=O)N3CCCCC3)ccc21` was tested, and the “hERG current change (%, negative = inhibition) at 10uM” value was 8.24%.
